Most compounds without a hit are left out; they make up all but 4.1% or so of the library.
NALP3 yeast inh – NALP3 inhibition in yeast. Yeast reconstituted NLRP3/ASC/caspase-1, beta-gal luminescence, 24 h. inhibition, % at 10 µM. actives 0.39% (n = 330,000);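 active means inhibition of 50% or more; inactive means inhibition below 50%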;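 further: plate controls were induced DMSO wells for no effect and uninduced yeast grown without galactose for full effect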
PfHsp90 set2 – reduces growth (ATP signal) of yeast expressing P. falciparum Hsp90; actives 0.32% (n = 310,000); AID 504621; inhibition, % at 9.4 µM; S. cerevisiae expressing PfHsp90, BacTiter-Glo ATP, 48 h; yeast lacking PDR1 and PDR3 efflux regulators;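 active means every replicate shows inhibition above about 80%, whatever the replicate mean, limit read from the data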;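 further: 0% = DMSO neutral controls and 100% = 20 µM radicicol positive controls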
tim10-1 inh – inhibits growth of tim10-1 mutant yeast; S. cerevisiae tim10-1 ts strain growth, BacTiter-Glo, 24 h; inhibition, % at 20 µM; actives 2.2% (n = 330,000); AID 463190;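 active means inhibition of at least 40%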;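 further: mutant grown at 25 °C; 0% = DMSO wells with yeast and 100% = wells holding no yeast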
NALP1 yeast inh – inhibitors of NALP1 inflammasome in yeast | AID 2071 | inhibition, % at 10 µM | actives 0.61% (n = 280,000) | S. cerevisiae NALP1/ASC/caspase-1 growth, X-gal OD620, 72 h; in the data active means inhibition mostly above about 24%, no sharp cut-off; inactive means mostly below about 32%
tim23-1 inh – growth inhibitors of tim23-1 mutant yeast; S. cerevisiae tim23-1 growth, BacTiter-Glo luminescence, 24 h; actives 1.3% (n = 330,000); inhibition, % at 20 µM;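 active means growth inhibition of the mutant yeast at or above 50%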;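 further: temperature-sensitive mutant grown at 25 °C; plate controls were DMSO-treated mutant yeast for no effect and medium wells lacking yeast for full effect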
TIM10 inh – inhibits growth of TIM10 yeast strain | S. cerevisiae TIM10 strain growth, BacTiter-Glo luminescence, 24 h | inhibition, % at 10 µM | actives 1.4% (n = 330,000) | AID 463195;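 active means inhibition of 40% or more at the single tested concentration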;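 further: wild-type TIM10 isogenic control strain grown at permissive 25 °C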
TIM10 conf – confirmation of TIM10 yeast growth inhibitors | shares compounds with TIM10 inh | S. cerevisiae tim10 strain growth, BacTiter-Glo luminescence, 24 h | inhibition, % at 10 µM | actives 63% (n = 4,600);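 active means inhibition of yeast growth at or above a set limit in either of two replicates at 10 µM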;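 further: this counterscreen used the strain with wild-type TIM10; 0% = yeast with DMSO and 100% = medium wells lacking yeast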
tim23-1 confirm – tim23-1 yeast growth inhibition, confirmed | inhibition, % at 20 µM | actives 83% (n = 4,400) | shares compounds with tim23-1 inh | AID 463218 | S. cerevisiae tim23-1 growth, BacTiter-Glo luminescence, 24 h;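 active means inhibition above about 39% in either of two replicate wells at 20 µM, limit read from the data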;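 further: temperature-sensitive tim23-1 mutant grown at 25 °C; 0% = DMSO wells with yeast and 100% = medium wells without yeast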
* hit, by the source's call.

Results for O=[N+]([O-])c1cc(C(F)(F)F)ccc1NCCNC(=S)Nc1ccc(Cl)cc1 ?
NALP3 yeast inh: 38.4; PfHsp90 set2: -23.0; tim10-1 inh: -32.2; NALP1 yeast inh: 6.1; tim23-1 inh: 80.5*; TIM10 inh: 56.0*; TIM10 conf: 50.4*; tim23-1 confirm: -14.6

How did CC(=O)Nc1ccc2nc(NC(=O)c3ccc([N+](=O)[O-])s3)sc2c1 do in these assays?
NALP3 yeast inh: 17.9; tim10-1 inh: 17.5; NALP1 yeast inh: -7.5; tim23-1 inh: 2.4; TIM10 inh: -20.0

Results for O=C(NCCc1cnn(-c2ccccc2)c1)c1cc(COc2c(F)cccc2F)on1 ?
NALP3 yeast inh: 33.7; PfHsp90 set2: 3.6; tim10-1 inh: 29.3; NALP1 yeast inh: 1.3; tim23-1 inh: 52.1*; TIM10 inh: 68.1*; TIM10 conf: 53.0*; tim23-1 confirm: 67.8*

Results for Cc1ccc2cc3cc(C(=O)NCCCN4CCCCCC4)oc3nc2c1 ?
NALP3 yeast inh: 11.5; PfHsp90 set2: 13.9; tim10-1 inh: 33.3; NALP1 yeast inh: 14.8; tim23-1 inh: 50.6*; TIM10 inh: 58.3*; TIM10 conf: -4.8; tim23-1 confirm: 22.6

How did Cc1ccc(-c2nc3ccccc3c(=O)o2)cc1 do in these assays?
NALP3 yeast inh: 17.1; PfHsp90 set2: 14.4; tim10-1 inh: 2.9; NALP1 yeast inh: 8.6; tim23-1 inh: 3.7; TIM10 inh: -1.0

Results for COc1ccc(C(=O)Nc2ccccc2)cc1NC(=O)c1cccs1 ?
NALP3 yeast inh: 20.7; PfHsp90 set2: 2.8; tim10-1 inh: 17.6; NALP1 yeast inh: -0.8; tim23-1 inh: 50.9*; TIM10 inh: 53.9*; TIM10 conf: 45.0*; tim23-1 confirm: 74.2*

How did CCOc1ccc(OCCCC(=O)ON=C(N)c2ccccc2C)cc1 do in these assays?
NALP3 yeast inh: 13.4; PfHsp90 set2: 27.1; tim10-1 inh: 15.6; tim23-1 inh: 14.6; TIM10 inh: 7.8

How did COC(=O)c1c(NC(=O)c2ccoc2C)sc2c1CCC2 do in these assays?
NALP3 yeast inh: 30.3; PfHsp90 set2: -1.9; tim10-1 inh: 11.0; NALP1 yeast inh: -18.2; tim23-1 inh: 21.7; TIM10 inh: -10.5

Results for C(=N\Nc1nc2ccccc2[nH]1)/c1ccccn1 ?
PfHsp90 set2: 25.7; NALP1 yeast inh: -14.1

Results for COc1ccc(NC(=O)c2ccc(NC(=O)CN3CCN(c4ccccc4)CC3)cc2)cc1 ?
NALP3 yeast inh: 5.4; PfHsp90 set2: 14.4; tim10-1 inh: -4.9; tim23-1 inh: -5.6; TIM10 inh: -13.0

How did COc1cccc(/C=N/NC(=O)c2c(C)nc3ccc(Cl)cn23)c1O do in these assays?
NALP3 yeast inh: 6.4; PfHsp90 set2: 5.2; tim10-1 inh: 25.7; NALP1 yeast inh: 6.2; tim23-1 inh: 58.8*; TIM10 inh: 48.1*; TIM10 conf: 64.8*; tim23-1 confirm: 58.3*

What do the screens show for `N/C(Cc1ccc([N+](=O)[O-])cc1)=N\OC(=O)c1ccc(Br)cc1`?
NALP3 yeast inh: 17.6; PfHsp90 set2: 25.2; tim10-1 inh: 24.4; NALP1 yeast inh: 38.4; tim23-1 inh: 83.2*; TIM10 inh: 91.5*; TIM10 conf: 94.5*; tim23-1 confirm: 32.2

How did CCOc1ccccc1NC(=O)c1ccccc1NC(=O)c1ccco1 do in these assays?
NALP3 yeast inh: 6.1; PfHsp90 set2: -29.9; tim10-1 inh: 19.2; NALP1 yeast inh: 21.5; tim23-1 inh: 11.8; TIM10 inh: 9.6

Results for Oc1cccc(Nc2nc(-c3ccccc3)nc3ccccc23)c1 ?
NALP3 yeast inh: 16.8; PfHsp90 set2: -9.2; tim10-1 inh: 21.0; NALP1 yeast inh: 17.0; tim23-1 inh: 82.5*; TIM10 inh: 58.7*; TIM10 conf: 55.5*; tim23-1 confirm: 53.6*

What do the screens show for `CCC(C)c1ccc(NC(=O)c2[nH]c(C)c(C(C)=O)c2C)cc1` (stereo not given)?
NALP3 yeast inh: -4.1; PfHsp90 set2: -12.7; tim10-1 inh: 39.8; NALP1 yeast inh: -2.0; tim23-1 inh: 53.0*; TIM10 inh: 42.8*; TIM10 conf: 29.2; tim23-1 confirm: 51.8*

Results for COc1ccc(Cl)cc1NC(=O)CSC1=NN2CCCC(=O)N=C2S1 ?
NALP3 yeast inh: 27.8; PfHsp90 set2: 5.9; tim10-1 inh: 16.3; NALP1 yeast inh: 3.3; tim23-1 inh: 13.2; TIM10 inh: 16.4

What do the screens show for `O=C(Nc1ccc2nn(-c3ccccc3)nc2c1)c1cccs1`?
NALP3 yeast inh: 5.6; PfHsp90 set2: -11.1; tim10-1 inh: 29.8; NALP1 yeast inh: 14.2; tim23-1 inh: 54.2*; TIM10 inh: 53.3*; TIM10 conf: 53.8*; tim23-1 confirm: 65.1*

What do the screens show for `CCOC(=O)C1=C(COC(=O)CCc2ccc(CC)cc2)NC(=O)NC1C` (stereo not given)?
NALP3 yeast inh: 10.1; PfHsp90 set2: 1.2; tim10-1 inh: 8.5; tim23-1 inh: 21.1; TIM10 inh: 6.5

What do the screens show for `CCN(CC)c1ccc(/C=N/NC(=O)c2ccco2)c(O)c1`?
NALP3 yeast inh: 14.1; PfHsp90 set2: 5.7; tim10-1 inh: 33.4; NALP1 yeast inh: 6.3; tim23-1 inh: 75.1*; TIM10 inh: 53.6*; TIM10 conf: 61.3*; tim23-1 confirm: 77.1*

How did CCOc1ccc(NC(=O)COC(=O)CC2CC3CCC2C3)cc1 (stereo not given) do in these assays?
NALP3 yeast inh: 18.5; PfHsp90 set2: -35.9; tim10-1 inh: 4.4; tim23-1 inh: 58.6*; TIM10 inh: 44.2*; TIM10 conf: 39.8*; tim23-1 confirm: 53.9*

How did CCc1nnc(NC(=O)COc2ccc([N+](=O)[O-])cc2)s1 do in these assays?
NALP3 yeast inh: -2.7; PfHsp90 set2: 7.1; tim10-1 inh: -20.8; NALP1 yeast inh: 0.6; tim23-1 inh: -17.6; TIM10 inh: -23.2

Results for CCOc1ccccc1C(=O)Nc1nnc(SCC(=O)Nc2cc(C)on2)s1 ?
NALP3 yeast inh: 4.2; PfHsp90 set2: 2.6; tim10-1 inh: 5.2; NALP1 yeast inh: 2.1; tim23-1 inh: 4.0; TIM10 inh: -7.2

What do the screens show for `C/C(=N\NC(=S)NCCc1ccccc1)c1cccs1`?
NALP3 yeast inh: 28.9; PfHsp90 set2: -0.4; tim10-1 inh: 39.4; NALP1 yeast inh: 31.1; tim23-1 inh: 51.4*; TIM10 inh: 41.2*; TIM10 conf: -12.0; tim23-1 confirm: 45.9*

Screens: PubChem, several laboratories
